The text below walks through data of PubChem BioAssay AID1259415 (National Center for Advancing Translational Sciences (NCATS), 2018).

SMILES strings stand for the structures. Out of some 410,000 compounds screened, about 18,000 (4.4%) were called active. Inconclusive results (about 7%) are left out. Only a selection was taken, and actives are over-represented in it overall. Unmarked numbers belong to inactive results. Cut-off read from the data, not from the text of the source: active = activity change below about -60%; inconclusive = no clear call, values can overlap the other calls; inactive = above about -39%.
% is set by controls: 0 for no effect and ±100 for the full control effect.

The assay in a line: qHTS Assay for inhibitors of the human cytomegalovirus (HCMV). The note with it: HFF cells, HCMV-luciferase reporter, 72 h; at 57.5 µM; stronger effect = lower value. An outline of the steps: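 Compounds were evaluated in HFFs infected with an HCMV luciferase reporter virus (MOI 1 PFU/cell). Luciferase in lysates collected 72 h post infection served as the replication measure.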
`COc1ccc(SCc2cc(=O)c3ccc(C)c(C)c3[nH]2)cc1`: the activity change, negative = inhibition is -8.87%.

With `Cc1ccc2c(C(=O)CN3CCCC3)c(C)[nH]c2c1`, the activity change, negative = inhibition is -81.5% (active).

For the compound `CN(C(=O)CSc1nc2ccc(NC(=O)COc3ccccc3)cc2s1)c1ccccc1`, the activity change, negative = inhibition is -30%.

In the case of `O=C(Cc1ccc(Cl)cc1)NCC(c1cccs1)S(=O)(=O)c1ccc(Cl)cc1` (stereo unspecified), the activity change, negative = inhibition was -8.05%.

For `Cc1ccc(C)c(Cn2c(C)c(CNCc3ccc(F)cc3)c(C(=O)O)c2C)c1`, the activity change, negative = inhibition is 18.1%.

For the compound `CCOC(=O)C1CCCN(S(=O)(=O)c2cc(-c3cc(C)no3)ccc2OC)C1` (stereo unspecified), the activity change, negative = inhibition is -10%.

On to `Cc1ccc(CN2CCc3nc(N4CCN(C)CC4)ncc3C2)cc1`, for which the activity change, negative = inhibition was -6.43%.

For the compound `COc1ccc(-c2nc3c4ccccc4n(CC(=O)Nc4ccc(C(C)=O)cc4)c(=O)n3n2)cc1`, the activity change, negative = inhibition is 29.2%.

In the case of `CCOC(=O)c1[nH]cnc1C(=O)Nc1ccccc1C`, the activity change, negative = inhibition is -21.4%.

Regarding `COc1ccc(Cn2c(=S)[nH]c3cc(C(=O)NCCCN4CCOCC4)ccc3c2=O)cc1`, the activity change, negative = inhibition is -65.2% (active).

Regarding `CCn1cc(C(=O)OCC(=O)Nc2cccc(C)c2)c(=O)c2ccc(C)nc21`, the activity change, negative = inhibition is 37.7%.

For the compound `CN(C)CCCNC(=S)N1CCN(c2nc(-c3ccccc3)cs2)CC1`, the activity change, negative = inhibition is -3.01%.

Consider `Cc1ccccc1NC(=O)c1ccc(COc2ccc3c(C)cc(=O)oc3c2)cc1`, for which the activity change, negative = inhibition is 10.2%.

In the case of `COc1ccc(-n2c(=O)c3sc4ccccc4c3n(CC(=O)Nc3cccc(C)c3)c2=O)cc1`, the activity change, negative = inhibition was 11.4%.

In the case of `COc1cccc(/C=C/c2ccc3ccccc3n2)c1OC(C)=O`, the activity change, negative = inhibition was -95.1% (active).

Regarding `CC(=NNC(=S)N1CCCCCC1)c1ccccn1`, the activity change, negative = inhibition is -98.7% (active).

As for `Cc1nn(C)cc1/C=C1\CCC/C(=C\c2cn(C)nc2C)C1=O`, the activity change, negative = inhibition was -22.6%.

Take `Cc1ccc(O)c(NC(=S)NC(=O)COc2ccc(Br)cc2)c1`: the activity change, negative = inhibition was -97.8% (active).

Turning to `CC(=O)c1cc(CN2CCC(C(=O)Nc3cccc(-c4cscn4)c3)CC2)cs1`, the activity change, negative = inhibition was -30.7%.

Turning to `COc1cc(/C=C/CNC[C@H]2O[C@@H](n3cnc(C(N)=O)n3)[C@H](O)[C@@H]2O)ccc1O`, the activity change, negative = inhibition is -3.95%.

Consider `Cc1cccc(-n2c(=O)c3c(c4cc(C)ccc4n3C)n(CC(=O)Nc3ccccc3Cl)c2=O)c1`, for which the activity change, negative = inhibition is -1.31%.

As for `COc1ccc(NC(=O)N(C)C[C@@H]2OCCCC[C@@H](C)Oc3ccc(NC(=O)NC4CCCCC4)cc3C(=O)N([C@H](C)CO)C[C@@H]2C)cc1`, the activity change, negative = inhibition was 1.75%.

In the case of `Cc1ccnc(NC(=O)C2CCN(S(=O)(=O)c3c(C)c(C)cc(C)c3C)CC2)c1`, the activity change, negative = inhibition is -4.39%.

With `CCOc1cc(C2c3c(-c4ccc(Br)cc4)n[nH]c3C(=O)N2c2ccc(Cl)cc2)ccc1O` (stereo unspecified), the activity change, negative = inhibition is -106% (active).

As for `Cc1ccc(-c2ccc(CCC(=O)O)n2-c2ccc(C(N)=O)cc2)cc1`, the activity change, negative = inhibition is 15%.

As to `COc1ccc(CCNC(=O)c2ccc3c(c2)nc(C)n3-c2ccc(Br)cc2)cc1OC`, the activity change, negative = inhibition was -16.1%.

Take `Cc1ccc(NC(=O)CN2C(=O)C(c3ccc(F)cc3)=NC23CCCCCC3)c(C)c1`: the activity change, negative = inhibition was 0.733%.

On to `CCc1nc2onc(C)c2c(=O)n1CC(=O)O`, for which the activity change, negative = inhibition is 9.29%.

As to `COC(=O)C1CCN(C(=O)c2ccc3oc(Cc4ccc(Cl)cc4)nc3c2)CC1`, the activity change, negative = inhibition is 8.67%.

Consider `CCOC(=O)C1CCN(c2nc3c(S(=O)(=O)c4ccc(CC)cc4)nnn3c3ccc(Cl)cc23)CC1`, for which the activity change, negative = inhibition was 10.1%.

`Clc1cccc(Cl)c1Cl`: the activity change, negative = inhibition is -15.9%.

For the compound `CCc1cccc(NC(=O)c2cnc(N3CCOCC3)c3ccccc23)c1`, the activity change, negative = inhibition is 10.1%.

For `Cc1ccc(Cl)cc1N1CCN(C(=O)CN2C(=O)COc3ccc(S(=O)(=O)N4CCOCC4)cc32)CC1`, the activity change, negative = inhibition was 6.7%.

Take `COc1cc(/C=C/C(=O)O)cc(S(=O)(=O)Nc2ccccc2SC)c1OC`: the activity change, negative = inhibition is -14.9%.

Regarding `COc1cccc(/C=N/Nc2ncc(C(F)(F)F)cc2Cl)c1O`, the activity change, negative = inhibition is -102% (active).

As for `O=C(Nc1cc2c3c(c1)C1CCCC1CN3CC1CCCC21)c1ccc([N+](=O)[O-])cc1` (stereo unspecified), the activity change, negative = inhibition is -31.6%.

On to `Cc1cc(C)cc(NC(=O)CCN2C(=O)c3ccccc3C2=O)c1`, for which the activity change, negative = inhibition is -12.5%.

As for `O=C(Nc1nccs1)c1cc(S(=O)(=O)N2CCOCC2)c(Cl)cc1Cl`, the activity change, negative = inhibition is 32.2%.

As for `COc1ccccc1OCC(O)CN1CCOCC1` (stereo unspecified), the activity change, negative = inhibition is -100% (active).

In the case of `CCOCCCNC(=O)c1c(NC(=O)Cc2coc3ccc(C)cc23)sc2c1CCC2`, the activity change, negative = inhibition is -5.35%.

Turning to `CCCNC(=O)c1ccc(N2CCC3(CC2)CC(c2cccc(Br)c2)=NO3)c(NC(=O)c2ccco2)c1`, the activity change, negative = inhibition was -2.24%.

For `Cc1ccc2cccc(NC(=O)C(C)Oc3ccc(C)c(C)c3)c2n1` (stereo unspecified), the activity change, negative = inhibition is -3.68%.

With `O=C(COc1ccc(S(=O)(=O)N2CCCC2)cc1[N+](=O)[O-])N1CCCCC1`, the activity change, negative = inhibition is -8.38%.

For `Cc1ccc(CCNC(=O)c2nnc(Cc3cccc(F)c3)o2)cc1`, the activity change, negative = inhibition is -16.3%.

`COCC(C)n1c(C)cc(C(=O)COc2ccc(C)nc2[N+](=O)[O-])c1C` (stereo unspecified): the activity change, negative = inhibition is -71.3% (active).

Consider `COc1cccc(N2CC(NC(=O)/C=C\c3ccccc3)CC2=O)c1` (stereo unspecified), for which the activity change, negative = inhibition is 81.9%.

Consider `COC(=O)c1c(NC(=O)CCCOc2ccccc2)sc2c1CCC(C)C2` (stereo unspecified), for which the activity change, negative = inhibition was 5.16%.

On to `CCCCNc1c(-c2cccc(Sc3ccc(OC)cc3)c2)nc2ccccn12`, for which the activity change, negative = inhibition was -28.4%.

For the compound `CC1=NN(C(=O)CCCc2ccccc2)C(O)(C(F)(F)F)C1` (stereo unspecified), the activity change, negative = inhibition was -24.1%.

Regarding `CC(=O)NCC(=O)N1CCCC(C(=O)c2ccc3c4c(cccc24)CC3)C1` (stereo unspecified), the activity change, negative = inhibition was 2.3%.

For `CCOC(=O)C1CCN(c2csc3ccc(C)cc3c2=O)CC1`, the activity change, negative = inhibition was -4.71%.

`N#Cc1ccccc1Cn1cnc2nc3c(cc2c1=O)CCCC3`: the activity change, negative = inhibition was 21.2%.

Turning to `CN1OC[C@@H]2CN(S(=O)(=O)c3cccc(C(F)(F)F)c3)[C@H](c3ccc(-c4cc5ccccc5o4)cc3)C[C@@H]21`, the activity change, negative = inhibition was -67.9% (active).

Turning to `CCc1ccc2oc(-c3ccc(NC(=O)c4cc5ccccc5o4)cc3)nc2c1`, the activity change, negative = inhibition was 37.7%.

As to `COc1cc(NC(=O)c2nn(-c3ccc(C)cc3)c(=O)c3c2c2ccccc2n3C)cc(OC)c1OC`, the activity change, negative = inhibition is 8.56%.

For the compound `COc1ccccc1N1CC(C(=O)Nc2nnc(SCC(=O)NC(C)C)s2)CC1=O` (stereo unspecified), the activity change, negative = inhibition is 45.2%.
